Compound activity from PubChem.
Only some compounds are listed: those with a hit (about 2.9% of all), similar ones and a draw of the others.
KDM5B inhibitor: blocks human KDM5B histone demethylase activity | Q9UGL1 | KDM5B demethylase, FDH-coupled NADH fluorescence (FDH is formaldehyde dehydrogenase) | Potency, µM (series often up to 57.7 µM), hits mostly inhibitors | 220,000 compounds, 2.6% hits | AID 1347165; also: potency is read from the fitted curve at half-maximal effect; 0% is about no effect; nearly all actives have a fitted effect of over 70% in size
Target sequence (Q9UGL1 whole entry, looked up): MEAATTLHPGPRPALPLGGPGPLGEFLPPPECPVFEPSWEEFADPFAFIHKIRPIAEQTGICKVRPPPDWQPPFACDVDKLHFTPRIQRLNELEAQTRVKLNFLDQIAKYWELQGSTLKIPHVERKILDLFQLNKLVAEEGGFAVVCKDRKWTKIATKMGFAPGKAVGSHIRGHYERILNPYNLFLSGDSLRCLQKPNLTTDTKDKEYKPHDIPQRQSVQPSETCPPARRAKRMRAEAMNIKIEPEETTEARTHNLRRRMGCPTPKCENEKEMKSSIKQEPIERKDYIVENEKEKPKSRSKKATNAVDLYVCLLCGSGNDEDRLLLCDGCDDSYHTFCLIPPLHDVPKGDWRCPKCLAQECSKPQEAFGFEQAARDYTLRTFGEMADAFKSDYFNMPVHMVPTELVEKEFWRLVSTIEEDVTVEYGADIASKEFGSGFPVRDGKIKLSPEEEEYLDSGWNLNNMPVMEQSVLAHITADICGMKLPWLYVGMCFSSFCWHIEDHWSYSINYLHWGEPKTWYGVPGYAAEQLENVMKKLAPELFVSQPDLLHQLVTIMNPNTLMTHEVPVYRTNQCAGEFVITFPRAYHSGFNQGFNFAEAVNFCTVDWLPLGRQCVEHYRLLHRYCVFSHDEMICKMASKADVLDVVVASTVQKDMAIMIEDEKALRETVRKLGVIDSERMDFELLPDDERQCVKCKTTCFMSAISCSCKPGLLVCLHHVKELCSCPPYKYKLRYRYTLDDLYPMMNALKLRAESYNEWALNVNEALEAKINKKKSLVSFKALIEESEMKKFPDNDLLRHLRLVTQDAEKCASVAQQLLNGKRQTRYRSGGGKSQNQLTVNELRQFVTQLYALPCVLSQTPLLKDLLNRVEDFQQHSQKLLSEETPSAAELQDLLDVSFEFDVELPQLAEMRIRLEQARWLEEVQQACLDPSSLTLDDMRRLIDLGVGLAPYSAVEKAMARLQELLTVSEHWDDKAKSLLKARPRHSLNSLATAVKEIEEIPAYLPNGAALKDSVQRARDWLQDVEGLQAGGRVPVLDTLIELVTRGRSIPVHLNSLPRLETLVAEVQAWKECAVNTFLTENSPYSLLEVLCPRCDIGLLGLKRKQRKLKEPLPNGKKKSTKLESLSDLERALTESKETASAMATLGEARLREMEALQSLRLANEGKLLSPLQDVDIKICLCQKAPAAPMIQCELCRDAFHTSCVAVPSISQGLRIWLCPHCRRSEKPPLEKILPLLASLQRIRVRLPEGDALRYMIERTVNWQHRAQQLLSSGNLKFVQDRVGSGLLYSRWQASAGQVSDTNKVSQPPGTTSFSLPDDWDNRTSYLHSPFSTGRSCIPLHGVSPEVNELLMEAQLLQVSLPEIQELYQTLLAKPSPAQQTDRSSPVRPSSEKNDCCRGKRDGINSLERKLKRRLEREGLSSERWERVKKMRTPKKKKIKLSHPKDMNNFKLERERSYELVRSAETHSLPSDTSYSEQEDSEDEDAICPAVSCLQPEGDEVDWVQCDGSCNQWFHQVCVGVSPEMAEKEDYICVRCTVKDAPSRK
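KDM5BΔAP (200 nM final) in 50 mM HEPES pH 7.5, 0.01% Tween-20 was preincubated 10 min at RT with compound over a concentration range. Substrate mix (H3K4me3 12.5 µM, α-KG 25 µM, Fe²⁺, ascorbate, NAD⁺, FDH) was added, and NADH fluorescence change over 30 min gave dose-response curves.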
SNCA expr inhib: SNCA gene expression inhibition; 140,000 compounds, 0.17% hits; Potency, µM (top dose mostly 57.2 µM), for inactives: top-dose activity change, negative = inhibition, hits mostly inhibitors; AID 1671194; HEK-293 SNCA-luciferase knock-in, luminescence, 24 h;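 also: potency is read from the fitted curve at half-maximal effect; plate controls were DMSO cells for no effect and cell-free wells for full effect; nearly all actives have a fitted effect of over 45% in size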
SNCA viab count: cell viability loss counter-screen; HEK-293-SNCA-luc viability, GF-AFC fluorescence, 24 h; 150,000 compounds, 0.12% hits; AID 1671193; Potency, µM (series often up to 57.1 µM), inactives show at the top dose activity change, negative = cytotoxicity, most hits filed as cytotoxic;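 also: potency is read from the fitted curve at half-maximal effect; 0% = DMSO-treated cells and -100% = medium-only wells without cells; nearly all actives have a fitted effect of over 30% in size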
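HEK-293-SNCA-luc cells (1500/well) plated 24 h, then exposed 24 h to a dilution series; GF-AFC added 30 min at 37C, fluorescence 405/540 nm; normalised to medium-only and DMSO wells, Hill fit.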
IP6K1 inhibitor: IP6K1 kinase inhibition | IP6K1 kinase, ADP-Glo luminescence, 2 h; hits give low values | 140,000 compounds, 0.81% hits | Q92551 | AID 1645851 | activity change, % (series mostly up to about 58 µM); in the data active = activity change below about -25%; also: % is scaled to controls: 0 for no effect and ±100 for the full control effect
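ADP-Glo luminescence measures ADP made by human IP6K1 during a 2 h RT reaction with ATP/IP6 (mix at 1.3 mM/130 uM); top library doses 57.5 and 19.1 uM final.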
* marks the source's active call; other numbers are inactive results; i = inactive; ? = inconclusive; . = no result given; [ ] = dose if it differs, or a comment. Unless noted, calls follow the shape of the dose curve; as a rule, active = well fitted curve in the direction sought with a large enough effect; inconclusive = small, poorly fitted or top-dose-only effect, or another doubt; inactive = no such curve, though single readings can be large; an effect the other way counts as inactive or inconclusive.

SMILES | KDM5B inhibitor | SNCA expr inhib | SNCA viab count | IP6K1 inhibitor
Cc1cccc(C(=O)NCc2nnc3cc(-c4nc(C)no4)ccn23)c1 | 25.1µM* | -13.4% | 13.1% | 8.0
Cc1nn(CC(=O)NCc2cccc(Br)c2)c(=O)c2cccn12 | i | . | . | .
CCN(CC)C(=O)COc1ccc(-c2nnc(Nc3ccc(OC)cc3)c3ccccc23)cc1 | i | . | . | .
CC(=O)Nc1cccc(-c2cc(C(=O)NCc3c(C)cc(C)[nH]c3=O)c3c(c2)N(C(C)C)CCO3)c1 | 28.2µM* | -25.6% | -21.4% | -21.5
CC(C)C1CN(c2cncc(C(=O)N3CCCC3)n2)CCC(=O)N1CC1CC1 (stereo not drawn) | 28.2µM* | 4.5% | 7.8% | -1.5
CCOc1nccn2c(-c3ccc(CNC(=O)Cn4cnnn4)cc3)cnc12 | 39.8µM* | 16.7%[87.6 µM] | -3.3%[87.6 µM] | -8.8
COCCNc1ncc(-c2ccc(NC(C)=O)cc2)c2c1OCC2 | 35.5µM* | 24.5%[87.6 µM] | -1.2%[87.6 µM] | -11.3
CCN(CC)c1cc(CCC(=O)N2CCN(c3ccc(Cl)cc3)CC2)ccn1 | ? | -19.7% | -0.3% | -1.5
COc1ccc2[nH]c(=O)c(CN3CCOC(CN)C3)cc2c1 (stereo not drawn) | 25.1µM* | -11.3% | -3.4% | 10.6
O=C(Cc1c[nH]c2ncc(-c3ccccc3C(F)(F)F)cc12)NCc1cccnc1 | ? | -10.4%[87.6 µM] | -8.7%[87.6 µM] | -18.2
Cc1c(-c2ccccc2F)[nH]c2ccc(CNC(=O)CCn3cnnc3)cc12 | 31.6µM* | 13.3% | -10.1% | 2.1
Cc1ccc(S(=O)(=O)NC[C@H]2O[C@@H](CC(=O)N3CCN(c4ccccn4)CC3)[C@H](O)[C@@H]2O)cc1 | 28.2µM* | 1.3% | 1.0% | -4.3
COCCOc1cc(-c2noc([C@@H]3CCCN3Cc3ccc(C(=O)O)cc3)n2)ccn1 | ? | 13.9%[87.6 µM] | 1.9%[87.6 µM] | 9.8
OCC1(Cc2ccccc2F)CCCN(c2nccc(C(F)(F)F)n2)C1 (stereo not drawn) | 25.1µM* | 6.7% | -6.1% | -4.8
CCN1c2cc(C(=O)Nc3cccc(C(C)C)c3)ccc2C(=O)N2CCCCCC21 (stereo not drawn) | ? | ? | -0.2%[12.5 µM] | 11.2
Cc1ccc(CN2CCC3(CC2)Cc2ccccc2NC3=O)cc1 | i | ? | 3.8%[87.6 µM] | -10.5
CC(=O)Nc1cc(C(=O)N2CCC(C)CC2)c2ccc(C)nc2c1 | 22.4µM* | ? | -8.7% | 11.9
O=C(Nc1ccc(F)cc1)c1cc2n(n1)CC(c1ccc(Br)cc1)OC2 (stereo not drawn) | ? | -21.9% | 13.5% | 27.1
O=C(NC(Cc1ccccc1)C(=O)N1CCN(c2ncccn2)CC1)c1ccccc1 (stereo not drawn) | i | . | . | .
O=C(/C=C/c1ccc(O)cc1)c1ccc(-c2ccccc2)cc1 | i | . | . | .
CCCNC(=O)CCC1CCN(c2cc(NCCC)ncn2)CC1 | i | 3.16µM* | -1.0% | 18.3
Cc1ccc(C(=O)NCCn2ccn3nc(-c4ccc(C)c(C)c4)cc3c2=O)cc1 | ? | 23.9% | 8.7% | -12.3
Cc1cc(C(=O)NCC2Cn3cccc3CN2C)nn1C (stereo not drawn) | 25.1µM* | 5.4% | -0.3% | 5.0
Cn1ccnc1-c1ccc(N2CC[C@@]3(O)CCN(S(C)(=O)=O)C[C@H]3C2)nn1 | 31.6µM* | 60.6% | -13.4% | 6.9
COc1ccc(CCNC(=O)c2cc3n(n2)CC(c2ccc(Cl)cc2)OC3)cc1OC (stereo not drawn) | ? | ? | -27.8% | 31.0
SMILES | KDM5B inhibitor | SNCA expr inhib | SNCA viab count | IP6K1 inhibitor
Cc1ccc(C#N)c(N2CCCC(c3n[nH]c(=O)n3-c3ccccc3)C2)n1 (stereo not drawn) | 31.6µM* | 22.3% | 2.8% | -0.7
c1ccc(CN2CCNc3cc(-c4ccncc4)ncc3C2)cc1 | i | -15.1%[87.6 µM] | -9.6%[87.6 µM] | -14.7
Cc1ccc(S(=O)(=O)c2nnn3c2nc(N2CCOCC2)c2ccccc23)cc1 | 79.4µM* | 7.6% | 7.6% | -2.8
Cc1ccc(C(=O)NCCc2cccnc2)cc1 | i | . | . | .
COCCNC[C@@H]1C=C(C)[C@H](Cc2nnc(-c3ccc(OC)cc3)o2)C[C@H]1C(C)C | i | ? | 31.6µM* | 21.7
O=C(Cc1ccccc1)N1CCC(O)(c2csc(CN3CCOCC3)n2)CC1 | i | -4.7%[87.6 µM] | -4.1%[87.6 µM] | 19.4
COc1ccccc1-c1cnc(Nc2cc(F)cc(N3CCOCC3)c2)c2c1CCO2 | ? | -3.1%[87.6 µM] | -14.2%[87.6 µM] | -12.6
CN1Cc2cccn2CC1CNC(=O)Nc1cccc(F)c1 (stereo not drawn) | ? | -25.0% | -10.5% | 13.4
O=C(NCc1ccc(F)cc1)c1ccc2nnc(-c3ccoc3)n2c1 | . | -1.2%[87.6 µM] | 9.8%[87.6 µM] | 1.3
CCOCC(=O)N1CCC2(CC1)NCCc1c2[nH]c2ccc(OC)cc12 | 15.8µM* | 17.8% | -3.5%[12.5 µM] | 0.1
COc1ccc(-c2nc(Cn3c(-c4cccc(Cl)c4)nc(C)c(CCO)c3=O)c(C)o2)cc1 | 28.2µM* | 17.4% | 5.8% | 3.1
O=C(NCc1ccccc1F)c1ccc2c(c1)CN(Cc1cncs1)CCO2 | i | 4.3% | 0.8% | 1.9
COc1cccc(N2C(=O)c3ccccc3NC2c2cn(C)c(=O)n(C)c2=O)c1 (stereo not drawn) | i | . | . | .
Cc1cc(C)c(CNC(=O)c2cc(-c3ccccc3O)cc3c2OCCN3C(C)C)c(=O)[nH]1 | 25.1µM* | -18.4% | -5.3% | -7.1
COc1ccc(CN2Cc3cc(NC(=O)c4ccc(Cl)cc4)ccc3OC(C)C2=O)c(OC)c1 (stereo not drawn) | 25.1µM* | -0.2% | -25.8% | -10.6
CC(C)N1C[C@@H]2CN(C(=O)CCCn3ccnc3)C[C@]2(C(=O)O)C1 | i | 0.9% | 10.1% | 1.2
COc1cc(/C=C(/C#N)c2ccccn2)cc(OC)c1OC(F)F | i | . | . | .
Cc1ccc(C(=O)N2CCN(c3nnc4cccc(C)n34)CC2)cc1C | 25.1µM* | 5.4% | -4.1% | 18.4
COc1cccc(C2=NN(S(=O)(=O)c3ccccc3)C(c3ccc4nccnc4c3)C2)c1 (stereo not drawn) | i | . | . | .
N#Cc1cccc(-c2ccnc(N[C@H]3CO[C@H]4[C@@H]3OC[C@@H]4NC(=O)C3CCCCC3)n2)c1 | 35.5µM* | -17.8%[87.6 µM] | -0.8%[87.6 µM] | 6.6
O=C(C1CCCN1c1nc2ncccc2o1)N1CCN(c2ncccn2)CC1 (stereo not drawn) | 14.1µM* | -5.1% | ? | 2.0
CNC(=O)c1cc2cccnn2n1 | 31.6µM* | 9.3%[87.6 µM] | 5.3%[87.6 µM] | -3.1
O=c1oc2ccc(Br)cc2cc1S(=O)(=O)N1CCCCCC1 | i | . | . | .
Cc1nc(C(=O)NC2CCN(c3ncccc3C#N)CC2)cs1 | 28.2µM* | 4.1% | 9.9% | 8.3
O=C(NC1CC1)c1cccn2cncc12 | ? | 20.8%[87.6 µM] | -0.6%[87.6 µM] | 1.3
SMILES | KDM5B inhibitor | SNCA expr inhib | SNCA viab count | IP6K1 inhibitor
CCOc1ccc(-c2cc3c(=O)n(CCNC(=O)c4cnccn4)ccn3n2)cc1 | 25.1µM* | 100.7% | 0.4% | -10.3
Cc1cccc(NC(=O)Cn2c(N(C)Cc3ccccc3)nc(C)cc2=O)c1 | i | -12.9% | 10.5% | 8.8
Cc1cccc(CC(=O)N2CCc3c(nc4cc[nH]n4c3=O)C2)c1 | 31.6µM* | -10.2% | 4.7% | 10.4
CC(C)CNC(=O)c1ccc2c(c1)C1(CCCN(CC3CC3)C1)CN2C (stereo not drawn) | 35.5µM* | -27.7%[87.6 µM] | -2.5%[87.6 µM] | 17.9
CN1CCN(c2ccc(-c3noc([C@@H]4CCCN4Cc4ccncc4)n3)cn2)CC1 | ? | 20.2%[87.6 µM] | 3.9%[87.6 µM] | -5.5
Cc1ccc(CNC(=O)c2cc3c(N(C)Cc4ccccc4)nc(C)cn3n2)cc1 | 28.2µM* | 3.4% | 3.9% | 4.1
CN1CCN(c2cc(N3CCCC(CN4CCCCC4)C3)nc(N)n2)CC1 (stereo not drawn) | i | 1.0% | -24.2% | 0.0
